BoNT-A LC inh2: BoNT/A light chain protease inhibitors, primary screen, biochemical, flow cytometry, MLPCN library; multiplex microsphere protease substrate cleavage; inhibition, % at 10 µM; 360,000 compounds, 0.17% hits; AID 588499, 2011; also: plate controls were buffer without enzyme for full effect and enzyme alone for no effect
SARS 3CLpro inh: SARS-CoV 3CLpro protease inhibitors, primary screen, biochemical, quenched FRET | inhibition, % at 6 µM | 290,000 compounds, 0.14% hits | AID 1706, 2009 | recombinant SARS-CoV 3CLpro, quenched FRET peptide cleavage; in the data active = inhibition above about 12%
Autofluor counter: flagged as autofluorescent in microsphere protease counterscreen; AID 624483; compound autofluorescence counterscreen, microsphere flow cytometry; hits give high values; fluorescence intensity (test concentration not listed); 360,000 compounds, 3.1% hits; in the data active = fluorescence intensity above about 16000; inconclusive = no clear call, values can overlap the other calls
Anthrax LF inh2: Bacillus anthracis LF protease inhibitors, primary screen, biochemical, multiplex microsphere, MLPCN library | multiplex microsphere protease cleavage assay | inhibition, % at 10 µM | 360,000 compounds, 0.12% hits | AID 588501, 2011; also: plate controls were buffer without enzyme for full effect and enzyme alone for no effect
BoNT-F LC inh: BoNT/F light chain protease inhibitors, primary screen, biochemical, flow cytometry, MLPCN library. Botulinum neurotoxin type F light chain protease (Clostridium botulinum). Multiplex microsphere protease cleavage assay. inhibition, % at 10 µM. 360,000 compounds, 0.22% hits; in the data active = inhibition above about 35%, passing the limit was not always enough; inconclusive = no clear call, values can overlap the other calls; also: plate controls were buffer without enzyme for full effect and enzyme alone for no effect
Starred values were filed as active, the others as inactive; ? = inconclusive; . = no result given. A selection: hits, their analogues and other compounds. The true share with any hit is near 3.5%. Rule as the data show it, unless noted: active = inhibition above about 30%; inconclusive = no clear call, values can overlap the other calls; inactive = below that.

SMILES	BoNT-A LC inh2	SARS 3CLpro inh	Autofluor counter	Anthrax LF inh2	BoNT-F LC inh
O=C(NCCN1CCN(c2ccccc2)CC1)Nc1cccc(Br)c1	-1	0	3483	7	-12
Cc1ccccc1C(=O)NNC(=O)CCC(=O)Nc1cccc(Cl)c1C	1	3	1937	-2	4
CCC(C)(C)n1nnnc1C(c1cc2cc(C)ccc2[nH]c1=O)N1CCCc2ccccc21 (configuration not stated)	1	5	10565	-2	-4
COCCNC(=O)CCc1nc2cccnc2n1Cc1ccc(OC)cc1	-2	-2	4259	-7	-7
CC1Cc2ccccc2N1C(=O)COc1ccc2c(c1)OCO2 (configuration not stated)	-1	0	3436	-2	2
OC(CSc1c(Cl)cccc1Cl)CN1CCN(c2ccccc2F)CC1 (configuration not stated)	0	11	20273*	-2	-6
O=C(Nc1cccc(C(F)(F)F)c1)c1cc2ncc(Br)cn2n1	4	-3	22276*	1	3
Cc1nc(SCC(=O)NCCc2ccccc2)c2oc3ccccc3c2n1	1	-2	16266*	5	-2
CC1=C(C)C(=O)N(CCC(=O)O)C1=O	2	-1	20985*	-16	4
Cc1cc(C)n2nc(S(=O)(=O)NCCc3ccccc3)nc2n1	0	-1	4341	0	0
O=C(NCc1cccnc1)c1c(F)c(F)c(F)c(F)c1F	2	4	9195	12	15
COc1ccc(N2CCN(C3CC(=O)NC3=O)CC2)cc1 (configuration not stated)	?	-3	24614*	-5	-10
CCC(NC(=O)c1cccc(Cn2nc(C)c([N+](=O)[O-])c2C)c1)c1ccc(C(C)C)cc1 (configuration not stated)	1	2	22838*	-2	-1
O=c1cc(CO)occ1OCc1cccc(F)c1	?	1	19821*	-1	0
Cc1ccc(N2C(=O)CC(Cc3ccc(Cl)cc3)C2=O)cc1 (configuration not stated)	4	2	2990	5	18
CC(C)c1ccc(-c2c(NCCc3ccccc3)c(=O)c2=O)cc1	-2	1	3158	-6	-24
CC(C)CCOc1cccc(OCC(=O)N(C)C2CCS(=O)(=O)C2)c1 (configuration not stated)	-1	-2	16885*	-1	1
O=C(c1cccc(-c2ccccc2)c1)N1CC[C@@H](N2CCC(O)CC2)[C@H](O)C1	-1	-6	19128*	8	11
Nc1ncnc2nc(SCc3ccccc3)[nH]c12	-1	3	2882	-1	3
C=CCn1c(C(CCCC)CC(C)O)n[nH]c1=S (configuration not stated)	0	4	2156	-1	0
CCc1ccc2nc3c(c(C(=O)O)c2c1)CCC3	2	0	22313*	-2	3
CC1(C(=O)Nc2nnc(SCc3ccccc3)s2)Cc2ccccc2C(=O)O1 (configuration not stated)	4	1	22013*	-7	5
COc1ccc(CCNC(=O)CSc2nc3ccccc3o2)cc1OC	-3	-2	23875*	-1	-6
Cc1ccccc1NC(=O)COc1nsnc1N1CCOCC1	0	2	8254	-4	10
COCCCNC(=O)c1sc2ncnc(N3CCc4ccccc4C3)c2c1C	1	-5	7899	3	0
SMILES	BoNT-A LC inh2	SARS 3CLpro inh	Autofluor counter	Anthrax LF inh2	BoNT-F LC inh
Cn1c(SCC(=O)Nc2ccc(N3CCOCC3)c(Cl)c2)nnc1C(O)c1ccccc1 (configuration not stated)	0	-1	7803	-1	0
O=C(Cn1cnc2ccccc2c1=O)Nc1ccc2c(c1)CCC2	-1	1	23574*	-2	1
Cc1ccc(CNCCC2=CCCCC2)cc1	?	-1	16821*	-6	-12
Cc1ccc(NS(=O)(=O)c2cccc(C(=O)N3CCOCC3)c2)cc1	1	-7	2933	-3	-4
Cn1c(=O)c2c(nc(SCCN3CCOCC3)n2Cc2ccccc2Cl)n(C)c1=O	0	-3	5471	-5	-2
CCOC(=O)c1cc2c(=O)n3ccccc3nc2n(C(C)C)c1=NC(=O)c1c(-c2ccccc2Cl)noc1C	39*	-1	4242	26	9
O=C(NC1CCCC1)c1cc2nc(-c3ccccc3)cc(-c3ccccc3)n2n1	0	5	4954	-3	-3
COc1ccc(N2C(=O)CC(N3CCCC4CCCCC43)C2=O)cc1 (configuration not stated)	0	-4	2497	-6	-5
COC(=O)CCCC1=CC2=CC(=O)C(C)(OC(=O)c3cccs3)C(=O)C2=CN1Cc1ccc2c(c1)OCO2 (configuration not stated)	2	.	3335	-2	-7
COc1ccc(N=Cc2ccc(N(CCC#N)CCC#N)cc2)cc1	-1	.	4960	-6	6
O=C1/C(=C\c2cccs2)N=C(c2cccs2)N1Nc1ccccc1	68*	9	5432	50*	40*
COc1ccc(C(C)(O)c2nc(-c3cccc(NC(C)=O)c3)cs2)cc1 (configuration not stated)	0	.	3897	-5	-4
CCCNC(=S)Nc1ccc2nc(-c3ccccn3)c(-c3ccccn3)nc2c1	?	-1	21151*	8	-1
Cc1cc(NS(=O)(=O)c2ccc(NC(=O)C(C)Oc3cc(C)c(Cl)c(C)c3)cc2)no1 (configuration not stated)	2	9	5897	0	-6
CSCCC1NC2(C(=O)Nc3c(C)cc(Cl)cc32)[C@@H]2C(=O)N(C3CCCC3)C(=O)[C@H]12 (some centres not stated)	?	4	23955*	-6	-5
Cn1c(=O)c2c(nc(CN3CCC(C(N)=O)CC3)n2CCc2ccccc2)n(C)c1=O	?	4	19348*	-1	3
C=CCSc1nc(C)cc(/C=C\c2ccccc2)c1C#N	?	-2	21811*	0	-10
Cn1cnnc1SCC(=O)c1c[nH]c2ccccc12	-6	-5	25248*	6	-9
C#CCn1c(S(=O)(=O)Cc2ccc(C)cc2)nc(-c2ccccc2)c1-c1ccccc1	11	2	17325*	-2	14
Cc1ccc(S(=O)(=O)N2CCCC2C(=O)N(C)Cc2cccs2)cc1 (configuration not stated)	?	2	19722*	0	1
CC(C)C(=O)N1CCN(c2ccc(NC(=O)c3ccc4c(c3)OCCO4)cc2Cl)CC1	?	3	16164*	-5	1
COc1ccccc1CNC(=O)c1c(N)n(CCCN2CCOCC2)c2nc3ccccc3nc12	13	2	18665*	1	2
CCn1c(SCc2nc(-c3ccccc3)no2)nnc1-c1ccco1	-3	0	23800*	-4	-6
CNC(=O)Oc1ccc2c(c1)[C@]1(C)CCN(C)C1N2C (some centres not stated)	0	.	4287	-9	-3

Compound activity from PubChem BioAssay.
